CHX counter = Cycloheximide Counterscreen for Small Molecule Inhibitors of Shiga Toxin. 12% of 300,000 active. max response, %. cell reporter, cycloheximide protein synthesis inhibition counterscreen; in the data active = max response mostly above about 13%, no sharp cut-off; inactive = mostly below about 14%; also: read at 38.3 µM for the half of the compounds with a filed dose; 0% is about no effect
Giardia FBPA inh-1 = qHTS Assay for Inhibitors of Fructose-1,6-bisphosphate Aldolase from Giardia Lamblia; A8B2U2; 0.71% of 290,000 active; purified Giardia FBPA; AID 2451, 2010; Potency, µM (titrated, usually from 59.6 µM), without a hit: at the highest dose activity, negative = inhibition, actives largely listed as inhibitors; also: potency is read from the fitted curve at half-maximal effect; % is scaled to controls: 0 for no effect and ±100 for the full control effect; nearly all actives have a fitted effect of over 55% in size
Target sequence (A8B2U2 whole entry, looked up): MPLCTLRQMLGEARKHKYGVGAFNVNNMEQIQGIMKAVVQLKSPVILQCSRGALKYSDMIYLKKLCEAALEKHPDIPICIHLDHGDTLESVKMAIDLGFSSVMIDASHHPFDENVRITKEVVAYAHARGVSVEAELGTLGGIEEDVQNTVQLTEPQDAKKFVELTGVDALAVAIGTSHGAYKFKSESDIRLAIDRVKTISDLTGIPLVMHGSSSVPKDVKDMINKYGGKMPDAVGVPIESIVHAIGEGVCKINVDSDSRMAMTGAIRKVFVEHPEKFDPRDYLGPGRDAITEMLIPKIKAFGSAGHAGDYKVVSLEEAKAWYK
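40 nM FBPA preincubated 10 min at RT with compound (up to 57.5 uM final), then substrate plus GAPDH/TPI/NAD/arsenate coupling and diaphorase/resazurin added. Fluorescence read after 20 min at RT, 525/598 nm.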
Tb PYK inh = qHTS of Trypanosoma Brucei Inhibitors. TbPYK enzyme, Kinase-Glo Plus ATP luminescence, 45 min. pyruvate kinase (Trypanosoma brucei), Q57TT1. 0.12% of 410,000 active. AID 624173, 2012. Potency, µM (series often up to 76.8 µM), without a hit: at the highest dose activity, negative = inhibition, actives largely listed as inhibitors; also: potency is read from the fitted curve at half-maximal effect; % is scaled to controls: 0 for no effect and ±100 for the full control effect; nearly all actives have a fitted effect of over 50% in size
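Readout: single end-point luminescence (Kinase-Glo Plus, 10 min). Reaction conditions were TbPYK/substrate plus 130 uM ADP, 45 min at RT, pH 7.2 TEA buffer. No-enzyme wells served as controls, and data were normalized before concentration-response fitting.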
Sm TGR inh = qHTS Assay for the Inhibitors of Schistosoma Mansoni Peroxiredoxins. Schistosoma mansoni thioredoxin glutathione reductase (TGR), Q962Y6. purified TGR, DTNB reduction, TNB absorbance 405 nm. Potency, µM (doses to about 114 µM), inactives show at the highest dose activity change, negative = inhibition, usual class: inhibitors. 3% of 360,000 active; also: potency is read from the fitted curve at half-maximal effect; % is scaled to controls: 0 for no effect and ±100 for the full control effect; nearly all actives have a fitted effect of over 60% in size
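First, TGR (20 nM dispensed) and NADPH were mixed with compound. Second, a 15 min room-temperature incubation followed. Third, further NADPH and then DTNB were added to start the reaction. Finally, TNB absorbance was monitored kinetically.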
Shiga inhibitor = A qHTS for Small Molecule Inhibitors of Shiga Toxin; Vero cells, Shiga toxin protein synthesis inhibition reporter; 9.2% of 290,000 active; AID 2315, 2010; inhibition, % at 38.7 µM; in the data active = inhibition mostly above about 28%, no sharp cut-off; inactive = mostly below about 43%; also: 0% is about no effect
LmPK inh = qHTS Assay for Inhibitors of Leishmania Mexicana Pyruvate Kinase (LmPK); Q27686; 0.37% of 290,000 active; Potency, µM (highest dose often 57.5 µM), without a hit: at the highest dose activity change, negative = inhibition, hits mostly inhibitors; purified LmPK, Kinase-Glo ATP luminescence, 1 h; also: potency is read from the fitted curve at half-maximal effect; % is scaled to controls: 0 for no effect and ±100 for the full control effect
Target sequence (Q27686 whole entry, looked up): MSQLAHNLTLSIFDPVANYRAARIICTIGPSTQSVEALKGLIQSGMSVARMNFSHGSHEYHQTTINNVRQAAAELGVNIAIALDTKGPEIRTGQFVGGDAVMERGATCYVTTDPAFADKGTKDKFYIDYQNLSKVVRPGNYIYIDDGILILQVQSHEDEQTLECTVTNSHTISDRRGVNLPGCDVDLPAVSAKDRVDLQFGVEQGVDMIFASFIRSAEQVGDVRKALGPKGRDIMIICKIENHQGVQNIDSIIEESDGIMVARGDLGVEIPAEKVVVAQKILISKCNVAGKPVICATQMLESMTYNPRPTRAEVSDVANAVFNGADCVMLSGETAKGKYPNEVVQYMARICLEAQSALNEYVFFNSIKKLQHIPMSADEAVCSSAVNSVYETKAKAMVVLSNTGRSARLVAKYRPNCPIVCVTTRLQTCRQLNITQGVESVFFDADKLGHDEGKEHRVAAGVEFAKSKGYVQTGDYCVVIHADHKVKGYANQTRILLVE
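Screened at intermediate enzyme activity to detect both inhibitors and activators: LmPK at 0.1 nM, with a 0.5 nM enzyme column as activation reference. PEP 0.5 mM, ADP 0.1 mM; ATP detected by luminescence after 1 h.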
Giardia growth = qHTS Assay for Inhibitors of Fructose-1,6-bisphosphate Aldolase from Giardia Lamblia: Giardia lamblia growth inhibition; AID 2785, 2010; shares compounds with Giardia FBPA inh-1; Giardia lamblia trophozoite growth inhibition; 5% of 1,500 active; Potency, µM (doses to about 57.5 µM), for inactives: at the top dose activity change, negative = inhibition, usual class: inhibitors;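 also: potency is read from the fitted curve at half-maximal effect; trophozoites exposed to compound for 48 h at 37 °C; % is scaled to controls: 0 for no effect and ±100 for the full control effect; nearly all actives have a fitted effect of over 70% in size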
Mammalian tox = qHTS Assay for Inhibitors of Fructose-1,6-bisphosphate Aldolase from Giardia Lamblia: Mammalian cellular toxicity; shares compounds with Giardia FBPA inh-1; mammalian cell viability counter-screen, qHTS; Potency, µM (series often up to 57.5 µM), for inactives: at the top dose viability change, negative = toxicity, hits mostly inhibitors; 4% of 1,500 active;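 also: Chinese hamster ovary cells used as mammalian cytotoxicity surrogate; viability measured as cellular ATP by luminescence; potency is read from the fitted curve at half-maximal effect; compound exposure lasted 48 h before reading; % is scaled to controls: 0 for no effect and ±100 for the full control effect; nearly all actives have a fitted effect of over 60% in size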
Giardia FBPA inh-2 = qHTS Assay for Inhibitors of Fructose-1,6-bisphosphate Aldolase from Giardia Lamblia: Primary screen confirmation; 5% of 1,500 active; shares compounds with Giardia FBPA inh-1; Potency, µM (doses to about 57.5 µM), for inactives: at the highest dose activity change, negative = inhibition, hits mostly inhibitors; purified Giardia aldolase enzyme activity, qHTS; AID 2787, 2010; also: potency is read from the fitted curve at half-maximal effect; % is scaled to controls: 0 for no effect and ±100 for the full control effect; nearly all actives have a fitted effect of over 45% in size
Rabbit aldolase = qHTS Assay for Inhibitors of Fructose-1,6-bisphosphate Aldolase from Giardia Lamblia: Rabbit FBPA Selectivity; Rabbit muscle FBPA enzyme inhibition, selectivity counter-screen; Potency, µM (titrated, usually from 57.5 µM), for the others: at the highest dose activity, negative = inhibition, usual class: inhibitors; shares compounds with Giardia FBPA inh-1; 4% of 1,500 active; also: potency is read from the fitted curve at half-maximal effect; % is scaled to controls: 0 for no effect and ±100 for the full control effect; nearly all actives have a fitted effect of over 60% in size
GAPDH coupling = qHTS Assay for Inhibitors of Fructose-1,6-bisphosphate Aldolase from Giardia Lamblia: Coupling assay counterscreen confirmation; shares compounds with Giardia FBPA inh-1; GAPDH coupling enzyme counterscreen, biochemical, qHTS; Potency, µM (titrated, usually from 57.5 µM), inactives show at the top dose activity change, negative = inhibition, hits mostly inhibitors; 6% of 1,500 active; AID 2795, 2010; also: potency is read from the fitted curve at half-maximal effect; % is scaled to controls: 0 for no effect and ±100 for the full control effect; nearly all actives have a fitted effect of over 55% in size
The depositor's hits bear a star; ? = inconclusive; . = not tested or not shown; [ ] = dose if it differs, or a comment. This excerpt belongs to a sample that is enriched for hits. Unless noted, calls follow the shape of the dose curve; as a rule, active = well fitted curve in the direction sought with a large enough effect; inconclusive = small, poorly fitted or top-dose-only effect, or another doubt; inactive = no such curve, though single readings can be large; an effect the other way counts as inactive or inconclusive.

SMILES	CHX counter	Giardia FBPA inh-1	Tb PYK inh	Sm TGR inh	Shiga inhibitor	LmPK inh	Giardia growth	Mammalian tox	Giardia FBPA inh-2	Rabbit aldolase	GAPDH coupling
O=C(COC(=O)c1ccc([N+](=O)[O-])o1)NCc1ccccc1	.	.	-6%	.	.	.	.	.	.	.	.
O=C(CNCc1ccco1)Nc1cccc(S(=O)(=O)N2CCCCC2)c1	-3	18µM*	-15%	4%	8	-1%	-4%[10.4 µM]	-7%	5%	0%	7%
Cn1c(SCC(=O)c2ccc(O)c(O)c2)nnc1-c1cccs1	26*	5µM*	-5%	-14%	11	-3%	10%[38.3 µM]	-27%	?	-9%	-10%
CSC1=NS(=O)(=O)c2c(C)nn(C)c2S1	0	16µM*	2.5µM*	?	2	29%	30%	9%	-3%	40µM*	?
O=C(OCc1cc(=O)n2nc(-c3cccs3)sc2n1)c1ccc(Cl)cc1	.	.	-5%	2%	.	.	.	.	.	.	.
Cc1ccc(-c2nc(C#N)c(N3CCCCC3)o2)cc1	2	1%	-12%	-25%	22	1%	.	.	.	.	.
Cc1cc(C(=O)CSc2nnnn2C)c(C)n1CCc1ccc(F)cc1	-2	2%	-5%	-3%	17	7%	.	.	.	.	.
CCn1c(CCc2ccccc2)nc2ccccc21	32*	14µM*	2%	-18%	27	1%	-15%	-10%	-4%	-2%	-2%
Cc1nnc(NC(=O)c2ccc(S(=O)(=O)N3CCc4ccccc4C3)cc2)o1	-3	18µM*	5%	11%	-9	6%	?	1%	-7%	7%	6%
O=C(Nn1cc(C(=O)Nc2ccc(F)cc2F)c2ccccc2c1=O)c1cnccn1	-5	18µM*	-1%	2%	-2	2%	?	-9%	-9%	1%	-17%
c1ccc(C(CN2CCCCC2)Oc2ccccn2)cc1 (stereo not drawn)	.	.	-2%	.	.	.	.	.	.	.	.
O=C(NC(=S)N1CCN(Cc2ccccc2)CC1)c1cccnc1	-2	18µM*	?	-2%	-14	-12%	?	12%	2%	3%	8%
C=C1c2cccc(C(F)(F)F)c2O[C@H](C(=O)OCC)[C@H]1OC	.	.	-1%	.	.	.	.	.	.	.	.
Cc1ccc(C(=O)N[C@@H](C)CN2C3=NC[C@H](Cc4ccccc4)N3C[C@H]2Cc2ccc(O)cc2)cc1Br	-7	-8%	0%	?	-4	1%	.	.	.	.	.
Cc1ccn2c(c1)nc(=O)c1cc(S(=O)(=O)N3CCC(C)CC3)c(Cl)cc12	.	.	0%	-4%	.	.	.	.	.	.	.
O=C(O)CC1OCC=C2CN3CCC45C6=CC(=O)C(=O)C([N+](=O)[O-])=C6NC4C1C2CC35 (stereo not drawn)	-1	1.3µM*	1%	?	-1	-12%	13µM*	-11%	4.5µM*	8.9µM*	4µM*
COCc1nnc(NC(=O)c2ccc(S(=O)(=O)N3CCOCC3)cc2)o1	-3	22µM*	6%	3%	-6	4%	?	-3%	4%	18%	5%
O=C(NC(=S)N1CCN(C/C=C/c2ccccc2)CC1)c1ccc(Cl)nc1	-1	7.9µM*	-18%	-17%	-10	4%	-14%[38.3 µM]	?	-2%	4%	-8%
Cc1ccc(C)c(NC(=O)c2cnn(-c3cccc(F)c3)c2C2CCN(C(=O)OC(C)(C)C)CC2)c1	.	.	-10%	-3%	.	.	.	.	.	.	.
Cc1ccc(C=C2C(Cl)=C(Cl)C(Cl)=C2Cl)cc1	-4	16µM*	-15%	0.63µM*	-3	-2%	-10%[10.4 µM]	9%	2%	9%	15%
CCN1CCN(CCOCCOc2ccccc2)CC1	2	25µM*	11%	4%	-3	-1%	?	0%	4%	0%	14%
COc1ccc(-c2cc(-c3ccco3)[nH]c(=O)c2C#N)cc1OC	0	16µM*	3%	4µM*	-14	4%	19%	-14%	-15%	-11%	-4%
COc1ccc(-c2ccc(CNc3ccc4[nH]c(=O)[nH]c4c3)o2)cc1Cl	.	.	0%	-12%	.	.	.	.	.	.	.
O=C(O)CC(Cn1[nH]nnc1=S)c1ccccc1 (stereo not drawn)	-5	16µM*	?	1%	16	4%	66%	-9%	-12%	4%	7%
O=C(CCCCCN1C(=O)c2ccccc2C1=O)Nc1ccc2c(c1)OCCO2	18	-1%	0%	0%	47	3%	.	.	.	.	.
O=C(Cn1c(=O)c2cccn2c2cccnc21)N1CCN(c2ccc(Cl)cc2)CC1	-2	.	0%	-1%	-4	-3%	.	.	.	.	.
COC(C(C)/C=C/CC(=O)OCCCc1ccccc1)C1CCCCC1 (stereo not drawn)	.	1%[12.9 µM]	.	.	.	.	.	.	.	.	.
Cc1ccc(CN(Cc2ccccc2)C(=S)NCC(=O)NCc2cccnc2)o1	12	16µM*	-22%	-25%	-7	-12%	-12%	-12%	3%	5%	4%
COCCNC(=S)NNc1ccc(Cl)c(C(=O)O)c1	-3	7.1µM*	-22%	3%	12	8%	?	4%	-8%	-4%	-7%
Cc1cc(C)nc(SCC(=O)c2ccc(O)c(O)c2)n1	11	11µM*	-6%	-20%	11	7%	-25%	9%	-21%	-16%	-12%
